The text below walks through data of the supplement of paper PMC6555819.

In this assay the test system is LXRb:RXRa (NR concentration 270 nM, RXRa partner concentration 90 nM). Kind of assay: PBM binding z-score (relative to random genomic background probes); higher = stronger binding; sequences stand for … in GC…GCGATTGACAGCGTAGAATGAAGG
As for the experimental part: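 Protein-binding microarray (Agilent 4x180K custom design, double-stranded 60-nt probes: 5' GC cap, 34-nt variable region, 24-nt constant primer region; full probe sequence given). Purified or IVT nuclear receptor:RXRα heterodimers (3:1 NR:RXRα, mostly 270:90 nM) or homodimers were incubated for 1 h in PBS with 2% milk and no ligand, then detected with Alexa488 antibodies. Fluorescence from o1-orientation probes (~5 replicates averaged) was converted to z-scores against 500 random hg19 background probes. Variable regions are seed direct-repeat (DR0–DR5) sites, all their single-nucleotide variants and half-site ablations.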
For the sequence GGAACGAGGTCAAGTTGATAGCAGAGTTTGATGG, the PBM binding z-score turned out to be 5.3.
On to AGTCAAAGTTCAGGACGAGGTAACGTTAAGCACG, for which the PBM binding z-score worked out at 1.77.
With CGTCCAAGGTCACGGTCAGTGAAAGAGACTCGAA the figure was 4.76; with CCGAGTTGGTCAAGGTCACACACGCTATAGGTAC, 3.66; with AAAACAGGGTCATCGTAGGCCAGAGTACGCACAG, 4.8.
CCTACTCGGCCAAAAAGGTCATTGATGCCGATAA: the PBM binding z-score came to 4.63.
CGAACTAGGTCAAGGGACAGTGAAAGGCGACGTA came in with a PBM binding z-score of 1.33.
For the sequence ATATGTAGGTTAGCTGGGGTCATTCACACTAGGC, the PBM binding z-score turned out to be 5.1.
With CCAGACAGGTGAGAAGGTAACTCAGCCTCGATTA the figure was 0.609.
TAGCCTAGGTCATTCAGGGGCCACTATAGAAAGC gave a PBM binding z-score of 3.38.
Turning to CCTGCTAGGTCATGGTCAGCGAATCTACAGTATG, the PBM binding z-score stood at 1.54.
The same measure for TAGCCTAGGTCATGCGGGACAGTATAGTGTCGGC: 1.88; for CCTACTGGGCCAAAAAGGTCATTGATGCCGATAA: 3.74; for CGAACTAGGTCGCCAGGACAGTGAAGAGGTTGGA: -0.222.
With CGAACGAGGTCACCAGGACAGTGAAGAGGTTGGA the figure was 4.94; with CGTCAAAGTTCAAGGTCACGTAACAGAAAGCAGC, 5.52.
With ACTTAAGGGTCAACGAGGTTATAGCACGCGTATA the figure was 5.33.
Sequence TAGCCTAGGTCATACAGGGGCCAGTATAGAAAGC yielded a PBM binding z-score of 2.48.
As to AGAATGAGGTCATTAAGATCAGGGAATTGCGGTC, the PBM binding z-score came to 4.71.
With CAAACCAGGTCAAAGGTCAAAGTCGAGCCAACCA the figure was 7.49.
CTATGTAGGTTAAGGGAGTCATTCAGTTTGAAAG: the PBM binding z-score came out at 0.642.
CGTCAAAGATCAAGGTAACGTAACAGAAAGCAGC displayed a PBM binding z-score of 0.0744.
CGTCAAAGTCCAAGGTAACGTAACAGAAAGCAGC returned a PBM binding z-score of -0.011.
Sequence TTGCCAAGGTGAAAGGTCGTTGATGCACGCCTTG came in with a PBM binding z-score of 2.63.
For AGTCAAAGTTCATCTAGGTAACATAAGATATGCT, the PBM binding z-score worked out at 3.93.
Consider TATACAGGGTCAAAGGCCAAAGTACGAATGTCGA, for which the PBM binding z-score is 5.4.
Sequence ATCGAAAGGTCGACGCGGTGAGTATACACCGTTT displayed a PBM binding z-score of 2.25.
The same measure for CGAACTAGGTCATCCAGGACCGTGAATACATTGA: 1.72; for CGAACGAGGTCATGAGTTGATAGCAAATGCCGAT: 4.51.
With CCTTACGGGTCACGAGGTTGTAGCACGACGAGCG the figure was 3.44; with GGAACGAGGGCATTCGAGTTCATAGCATGGCGAT, 3.44.
As to CCTACTGGGCCTAAGGTCATTGATTCCAATGCTC, the PBM binding z-score stood at 3.36.
With ATCGAAAGGTCCAAGGTGAGTATACCCACCCGAA the figure was 0.126; with TTGCCTAGGTCATTGGGCCAGTATAGTACGCATC, 2.28; with CCTACTGGGCCAAAAAGTTCATTGATGCCGATAA, 1.09.
For the sequence AGTCAAACTTCAGGACGAGGTAACGTAAAGCACG, the PBM binding z-score is -0.266.
The same measure for AATACAGGGTCATCGTACGCCAGAGTACGCACAG: 4.92; for CCTACTGGGCCGTTCAGAGGTCATTGATCATATG: 3.55.
With ATATGTAGGTTATCGGGTCATACAGTTTGCGCAT the figure was 3; with CCTACTGGGCCACGAAAGGCCATTGATTCAGTGA, -0.37.
